The record followed here is PubChem BioAssay AID1730 (National Center for Advancing Translational Sciences (NCATS), 2009).

SMILES strings stand for the structures. Records with an inconclusive call do not appear. Where a call stands in place of a potency, no number is given. The source made the active and inactive calls. Calls follow the shape of the dose curve; as a rule, active = well fitted inhibition curve with a large enough effect; inconclusive = small, poorly fitted or top-dose-only effect; inactive = no such curve, though single readings can be large or run the other way.

The test in a line: Counterscreen Assay for Inhibitors of the ERK Signaling Pathway using a Homogeneous Screening Assay. The conditions noted are these: AlphaScreen bead counterscreen in cell lysate, 5 h; series mostly up to 45.6 µM. From the text: qHTS Assay for Inhibitors of the ERK Signaling Pathway using a Homogeneous Screening Assay
NIH Chemical Genomics Center [NCGC]
NIH Molecular Libraries Screening Centers Network [MLSCN]
Assay Submitter (PI): Dr. Wei Zheng, NCGC/NIH
The Ras/extracellular-signal-regulated kinase (ERK) mitogen activated protein (MAP) kinase signaling pathway (ERK1/2 cascade) plays is a key role in transmitting signals from the cell surface to the nucleus (Nishida and Gotoh 1993; Chang and Karin, 2001). The cascade is initiated by the small G-protein Ras, which recruits Raf […], where activation occurs. Alternatively, this pathway can be activated by elevating intracellular cAMP.
Activation of the ERK pathway is essential in increased cell division and cell survival. Sustained and constitutive activation of the ERK pathway, however, has been linked to uncontrolled cell proliferation, increased cell survival, and tumor progression. Thus, the ERK has been as an attractive target for cancer chemotherapy in the past few years (Sebolt-Leopold and Herrera, 2004). Given its physiological and pathological importance, assessment of ERK phosphorylation has been broadly performed in both basic research and drug discovery. Most assays for the measurement of ERK phosphorylation use the antibody-based detection methods, such as western blot and ELISA. These assays require multiple reagent additions with cell wash steps and are not suitable for high-throughput screening.
The current cell-based ERK phosphorylation assay was performed using AlphaScreen platform. AlphaScreen is a two bead-based proximity-dependent chemical energy transfer luminescent assay platform. The assay reagents (ERK SureFire(TM) kit) were supplied from TGR BioSciences (Australia). In the presence of specific antibodies, phosphorylated ERK will bring "donor" and "acceptor" beads to a proximity range (<200 nm), and subsequently lead a chemical luminescent reaction upon exciting donor beads with 680 nm laser. To exclude the assay-related false positives, we used a biotinylated rabbit IgG to perform a counter-screen. The biotinylated antibody mimics the phosphorylated ERK1/2 for bringing streptavidin coated beads and protein-A coated beads to a proximity range for the AlphaScreen detection.
NCGC Assay Protocol Summary:
Biotinylated rabbit IgG was used to perform a counter-screen in the context of an AlphaScreen assay kit provided by PerkinElmer. Data were normalized to the controls for basal activity (DMSO only) and 100% activation (25 nM IgG). AC50 values were determined from concentration-response data modeled with the standard Hill equation.
(1) Seed 4 ul/well of resuspended frozen HEK293 cells containing 2000 cells in white 1536-well plates for overnight with 1% FBS at 37C under a humidified atmosphere containing 5% CO2 and 95% air.
(2) Add 23 nL compounds in DMSO solution. The final titration was 0.6 nM to 46 uM.
(3) Incubate at 37C for 30 min.
(4) Dispense 0.5uL vasopressin (25 nM in final)
(5) Incubate at 37C for 5 min.
(6) Dispense 0.5uL of 1:2 diluted 5x lysis buffer.
(7) Incubate at 37C for 10 min.
(8) Dispense 1.5uL of mixture of activation buffer and reaction buffer with AlphaScreen beads (streptavidin donor beads and protein-A acceptor beads, 10 ng/well for each).
(9) Incubate at room temperature for 5 hr.
(10) Detect the assay plate in an EnVision plate reader (PerkinElmer) using the AlphaScreen detection mode.
Keywords: ERK, MEK, type-1 vasopressin receptors, homogenous, cell-based kinase assay, MLSMR, MLSCN, NIH Roadmap, qHTS and NCGC
As for `CCCNc1ncnc2sc(C)c(C)c12`, the Potency result is “inactive”. Regarding `c1ccc(-c2csc(-c3nc4ccccc4[nH]3)n2)cc1`, the Potency result is “inactive”. In the case of `C=C[C@@]1(C)CC(=O)[C@@]2(O)[C@@]3(C)[C@@H](O)CCC(C)(C)[C@@H]3[C@H](OC(=O)CCN(C)C)[C@H](OC(C)=O)[C@@]2(C)O1`, the Potency entry is “inactive”.

For `Cc1ccc(Nc2ncnc3sc(C)c(C)c23)cc1`, the Potency result was “inactive”. Turning to `COc1cc(C2CC(=O)c3c([nH]c(C(=O)OCCOC(C)C)c3C)C2)cc(OC)c1OC` (stereo not given), the Potency entry was “inactive”. With `O=C(Nc1nccs1)c1cc2sccc2n1Cc1ccc(F)cc1`, the Potency result is “inactive”. With `CC(=O)N1CCC(=NNc2nc3ccccc3s2)CC1` the entry was “inactive”; with `Cc1nc2ccccc2nc(=O)c1NNc1ccccc1`, “inactive”. As for `O=C1c2ccc(O)c(O)c2C(=O)c2c(O)ccc(O)c21`, the Potency was 4.47 µM (active). As for `CS(=O)(=O)CCNCc1nc(-c2ccc3ncnc(Nc4ccc(OCc5cccc(F)c5)c(Cl)c4)c3c2)cs1`, the Potency entry is “inactive”. Turning to `CCCCOc1cc(CC2CNC(=O)N2)ccc1OC` (stereo not given), the Potency entry is “inactive”.

Take `Fc1ccc(Nc2ncnc3sc4c(c23)CCC4)cc1`: the Potency result is “inactive”.

For `Cc1sc2ncnc(Sc3nnnn3-c3ccc(Cl)cc3)c2c1C`, the Potency result was “inactive”. On to `CC(C)Cn1c(N)c(C(=O)CSc2ccc3c(c2)OCCO3)c(=O)n(C)c1=O`, for which the Potency result is “inactive”. With `CNc1cccc2c1C(=O)c1ccccc1C2=O`, the Potency is 5.01 µM (active). With `COc1ccc(C(=O)OC(COc2ccccc2)Cn2ccnc2)cc1` (stereo not given) the entry was “inactive”; with `c1ccc(Oc2nc(NCc3ccco3)nc(NCc3ccco3)n2)cc1`, “inactive”.

Consider `CC(/C=C/c1ccccc1)=N\Nc1ccccc1[N+](=O)[O-]`, for which the Potency is 3.16 µM (active). With `Cc1nc2ccccc2c2oc(C(=O)N3CCc4ccccc4C3)cc12` the entry was “inactive”; with `Cn1c(=O)cc(Nc2ccccc2)c2c(=O)n(-c3ccccc3)c(=O)n(-c3ccccc3)c21`, “inactive”; with `O=c1cc(-c2ccc(O)cc2)oc2cccc(O)c12`, “inactive”. With `C=C[C@]1(C)CC(=O)[C@@]2(O)[C@@]3(C)C(O)CCC(C)(C)C3C(O)C(OC(C)=O)[C@@]2(C)O1` (stereo not given in full) the entry was “inactive”. The entry for `COc1ccc(C2=Nn3c(nnc3-c3ccccc3OC)SC2)cc1OC` is “inactive”. `COc1ccc(N=C2C(=Nc3ccc(OC)cc3)N(c3ccc(OC)cc3)C(=S)N2C)cc1`: the Potency is 4.47 µM (active).

As to `CN(C)c1cc2c(Nc3ccc4c(cnn4Cc4ccccc4)c3)ncnc2cn1`, the Potency result is “inactive”. For `COC(=O)c1cc(-c2ccc(OC)c(OC)c2)on1`, the Potency result was “inactive”. Consider `COc1ccc(C(=O)c2ccc(Cl)c([N+](=O)[O-])c2)cc1`, for which the Potency result is “inactive”. With `Cc1sc2ncnc(Nc3ccccc3)c2c1C` the entry was “inactive”.

In the case of `O=C(c1cccs1)c1no[n+]([O-])c1C(=O)c1cccs1`, the Potency result is “inactive”. For `CCCN1C(=O)/C(=C2/C=Cc3ccccc3N2CC)SC1=S`, the Potency was 3.55 µM (active). As to `C=C[C@@]1(C)CC(=O)[C@@]2(O)[C@@]3(C)[C@@H](O)CCC(C)(C)[C@@H]3[C@H](O)[C@H](OC(C)=O)[C@@]2(C)O1`, the Potency entry was “inactive”.

For the molecule `N#CC(C#N)=C1C=CC=CN1/C(=C\c1ccco1)C(=O)c1ccc(Cl)cc1`, the Potency entry is “inactive”. The entry for `COc1cc2ncnc(Nc3cccc(Cl)c3)c2cc1OC` is “inactive”; for `COc1ccc(CC(=O)Nc2cccc(-c3nnc(-c4ccc(C)cc4)o3)c2)cc1OC` it is “inactive”; for `COc1ccc(CC(=O)Nc2cccc(-c3nnc(-c4cccc(C)c4)o3)c2)cc1OC` it is “inactive”. With `CS(=O)(=O)Nc1cccc(-c2ccc3ncnc(Nc4ccc(F)cc4)c3c2)c1` the entry was “inactive”; with `Cc1cccc(CNc2ncnc3ccc(-c4cccc(NS(C)(=O)=O)c4)cc23)c1`, “inactive”; with `Cc1ccc(Nc2ncnc3sc(C)c(C)c23)cc1C`, “inactive”. Turning to `c1ccc(Nc2ncnc3sc4c(c23)CCC4)cc1`, the Potency entry is “inactive”. Regarding `COc1ccc(-c2ccc(SCC(=O)N3CCCC3)nn2)cc1OC`, the Potency entry was “inactive”.
